Experimental findings from ChEMBL document CHEMBL3988442, “University of Dundee, Small-Polar-MMV Screening Library” (2021) are described below.

This assay has as its target T1, Aspartate--tRNA(Asp/Asn) ligase (Mycobacterium tuberculosis (strain ATCC 25618 / H37Rv)) (UniProt P9WFW3).
T1 sequence (whole entry): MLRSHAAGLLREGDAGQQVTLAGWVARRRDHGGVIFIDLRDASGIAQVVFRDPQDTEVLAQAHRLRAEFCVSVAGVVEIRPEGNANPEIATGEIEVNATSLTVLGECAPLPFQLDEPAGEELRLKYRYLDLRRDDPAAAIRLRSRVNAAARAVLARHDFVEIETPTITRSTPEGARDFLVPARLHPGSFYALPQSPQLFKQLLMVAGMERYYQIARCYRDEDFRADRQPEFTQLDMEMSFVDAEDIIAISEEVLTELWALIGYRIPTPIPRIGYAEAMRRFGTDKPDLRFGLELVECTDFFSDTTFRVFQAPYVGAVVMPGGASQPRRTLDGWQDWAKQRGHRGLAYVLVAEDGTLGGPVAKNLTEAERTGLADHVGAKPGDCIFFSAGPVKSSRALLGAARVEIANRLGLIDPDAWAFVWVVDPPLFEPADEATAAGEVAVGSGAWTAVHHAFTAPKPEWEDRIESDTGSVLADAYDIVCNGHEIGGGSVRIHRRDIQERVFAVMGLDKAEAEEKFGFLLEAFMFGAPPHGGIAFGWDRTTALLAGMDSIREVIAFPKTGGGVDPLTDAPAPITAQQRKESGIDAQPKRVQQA
Description: Assay for Asp RNA synthetase-1 from Mycobacterium tuberculosis. In kind it is functional. The arrangement: scale not given: in the data most compounds retested in dose-response had high values. The settings on record: 30 µM.
For `COCC1c2c(cnn2CC2CC2)CCN1Cc1nccs1` (stereo not given), the Percent Effect amounted to 0.524%.

Take `CN(C)CC1CN(Cc2nnc(-c3ccccc3Cl)o2)CCO1` (stereo not given): the Percent Effect is -1.66%.

On to `Cc1cccnc1NC(=O)CSc1ccc2c(c1)OCCO2`, for which the Percent Effect stood at 0.668%.

As to `CCn1nc(C)c2ccn(CC(=O)NC3CCCC3)c(=O)c21`, the Percent Effect turned out to be 4.68%.

With `CC(C)c1n[nH]c(C(=O)Nc2ccncc2)c1Br`, the Percent Effect is -4.8%.

As for `Cc1cncc(C(=O)N2CCCC(C(=O)CCc3ccccc3)C2)c1` (stereo not given), the Percent Effect amounted to 13.2%.

In the case of `Cc1cc(C)n(C2CN(CC(O)c3ccc4c(c3)OCO4)C2)n1` (stereo not given), the Percent Effect is -5.92%.

Regarding `CCc1noc(C(C)N2CCN(c3ccc(C#N)cc3F)CC2)n1` (stereo not given), the Percent Effect is 1.23%.

Regarding `CN(C)CC1CN(c2ccc(C#N)cn2)CCO1` (stereo not given), the Percent Effect came out at 0.899%.

As for `O=C(NCc1cccnc1)C1=NOC2(CCN(S(=O)(=O)C3CC3)C2)C1` (stereo not given), the Percent Effect is -3.41%.

Turning to `CS(=O)(=O)NC[C@@H]1OC[C@H]2CN(C(=O)c3ccc[nH]3)CC[C@H]21`, the Percent Effect worked out at 3.32%.

Regarding `Cc1nc(CN2CCCC(N(C)CCc3ccncc3)C2)no1` (stereo not given), the Percent Effect was 0.35%.

For `CC(=O)Nc1cccc(OCCNC(=O)N(C)Cc2ccco2)c1`, the Percent Effect was -1.02%.

Consider `Cc1nn(C)cc1CN(C)Cc1cc2c(cc1OC(F)F)OCO2`, for which the Percent Effect amounted to 3.57%.

Consider `Cc1ccc(-c2nc(CN3CCc4nn(C)c(=O)cc4C3)no2)cc1`, for which the Percent Effect was 5.81%.

`CCOCCCNC(=O)c1cc(C)nc(N2CCCC2)n1`: the Percent Effect was -5.84%.

Consider `COC[C@@H]1CC[C@H]2[C@H](CCN2S(=O)(=O)c2ccc(OC)cc2)O1`, for which the Percent Effect is -2.58%.

Take `Cn1cc(C(=O)NCc2cn3c(n2)CN(CC2CCOCC2)CC3)cn1`: the Percent Effect is -2.89%.

With `NC(=O)N1CC[C@H](O)[C@@H]1Cc1cccnc1`, the Percent Effect was 1.51%.

Consider `CCn1ccnc1CNCC1CCCN1c1cc(NC)ncn1` (stereo not given), for which the Percent Effect came to 1.78%.
